Among all 1,200 compounds or so, about 360 (30%) were called active. No rule for the calls is given here. The list is a sample of the results. Results with a measured potency or affinity are listed apart.

A short description of the assay: antibacterial activity by ATP level – BacTiter-Glo luminescence, cherry-picked samples, counter-screen, dose response (AID 504843).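 Also: growth measured after 8 h incubation at 30 °C.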 Particulars: bacterial growth; series mostly up to 15 µM.
On to `COc1ccc(S(=O)(=O)N(C)C)cc1NC(=O)CSc1nnc(-c2cccnc2)o1`, for which the compound was classed as inactive.

On to `CC1=CC(C)(C)N2C(=O)C3(C(C#N)=C(N)OC4=C3C(=O)CCC4)c3c(C)c(C)cc1c32` (stereo not given), for which the compound was called inactive.

Turning to `CC1(C)CC(=O)C=C(NCCN2CCN(C(=O)Nc3ccccc3)CC2)C1`, the call was inactive.

On to `COCCCN=C(c1ccco1)n1c(=S)nc(-c2ccco2)n(CCCOC)c1=S`, for which the compound was classed as inactive.

Consider `O=C(COc1ccc([N+](=O)[O-])cc1)Nc1cc(S(=O)(=O)N2CCCCC2)ccc1N1CCCCC1`, for which the compound was called inactive.

`CSc1ccccc1NC(=O)CN(C)CC(=O)Nc1ccc(S(=O)(=O)N2CCCC2)cc1`: the call was inactive.

Turning to `Cc1c(C)c2c(C)nn(-c3ccccc3)c2[nH]c1=O`, the result was inactive.

As for `CC(C)C(c1nnnn1C1CCCC1)N1CCC(C(N)=O)CC1` (stereo not given), the outcome was inactive.

For `Cc1ccc(-n2nnnc2-c2cnc3cc4c(cc3c2C)OCO4)cc1`, the call was inactive.

As to `O=C(Cc1ccccc1Cl)c1ccccc1`, the result was inactive.

For `O=C(NCc1ccccn1)C1CC(c2ccccc2O)=NO1` (stereo not given), the compound was called inactive.

With `COc1cc2cc(CN(CCO)S(=O)(=O)c3ccccc3Cl)c(=O)[nH]c2cc1OC`, the outcome was inactive.

`COC(=O)Nc1ccc2c(c1)N(C(=O)CCN1CCOCC1)c1ccccc1S2`: the outcome was inactive.

For the compound `CC(C)(C)OC(=O)N(CCc1ccccc1)Cc1cccc(OCc2cccc(NC(=O)/C=C/c3ccccc3)c2)c1`, the result was inactive.

Turning to `CCc1ccc(N2CC34C=CC(O3)C(C(=O)OC(C)C)C4C2=O)cc1` (stereo not given), the result was inactive.

As for `Cc1nnc(SCc2ccccc2CSc2nnc(C)s2)s1`, the result was inactive.

For `Cc1onc(-c2ccccc2)c1C(=O)NCc1ccc(F)cc1`, the compound was called inactive.

For the compound `Cc1onc(-c2c(F)cccc2Cl)c1C(=O)Nc1sc2c(c1C#N)CCC(C(C)(C)C)C2` (stereo not given), the outcome was inactive.

Turning to `Cn1c(C(=O)NCc2cccs2)cc2c(=O)n(C)c3ccccc3c21`, the compound was classed as inactive.

Take `CCCOc1ccc(/C(O)=C2/C(=O)C(=O)N(CCN(C)C)C2c2ccc(O)c(OC)c2)cc1` (stereo not given): the compound was called inactive.

For the compound `COC(=O)CSc1ccc(C#N)c(SCC(=O)OC)c1`, the compound was called inactive.

On to `CCOC(=O)C1=C(C)NC(=S)NC1c1cc(C)sc1C` (stereo not given), for which the result was inactive.

For `CCN(CC)C(=O)C1=C(C)NC(=O)NC1c1c(F)cccc1Cl` (stereo not given), the call was inactive.

Consider `Nc1ccc2c(c1)-c1ccccc1S(=O)(=O)N2`, for which the compound was called inactive.

As for `CCCOc1cccc(C(=O)Nc2ccc(Br)cc2F)c1`, the compound was called inactive.

For `CCOC(=O)c1ccccc1-n1nnnc1C`, the outcome was inactive.

Regarding `O=C(CNc1ccc(Cl)cc1)c1ccc(Br)cc1`, the call was inactive.

For `CCc1ccc(C(=O)Nc2ccc(S(=O)(=O)Nc3nc(C)cc(C)n3)cc2)o1`, the call was inactive.

Consider `O=S(=O)(/N=C(/Nc1ccccc1)c1ccccc1)c1cccs1`, for which the compound was called inactive.

Regarding `COc1ccc(-c2cc(C(=O)Oc3ccc([N+](=O)[O-])cc3)c3ccccc3n2)cc1`, the call was inactive.

Turning to `COC(=O)COc1cc2ccccc2cc1C(=O)Nc1ccccc1`, the compound was classed as inactive.

For `CCO[C@@H]1OC(C(=O)O)=C[C@H](C)[C@H]1CCCO`, the outcome was inactive.

Regarding `O=C(O)C1(C(=O)O)CCC1`, the outcome was inactive.

Take `Cc1occc1C(=O)NCc1cccc(CNC(=O)c2ccoc2C)c1`: the outcome was inactive.

As to `O=C(Cn1cc(C(F)(F)F)ccc1=O)OCC(=O)c1ccc[nH]1`, the call was inactive.

On to `COc1ccc(-c2[nH]nc3c2C(c2ccoc2)C(C#N)=C(N)O3)cc1` (stereo not given), for which the call was inactive.

For the compound `COc1ccccc1N1CCN(C(=O)c2cc3c(=O)n4ccccc4nc3s2)CC1`, the outcome was inactive.

`C=CCOc1ccccc1CN1CCC(n2nccc2NC(=O)C2CC2)CC1`: the outcome was inactive.

`COc1ccccc1-c1ccc(=O)n(CC(=O)Nc2ccc(C(=O)N3CCCC3)cc2)n1`: the result was inactive.

On to `N#Cc1ccccc1S(=O)(=O)N1CCN(CC(=O)Nc2ccnn2C2CCCC2)CC1`, for which the call was inactive.

In the case of `COc1ccccc1C(=O)Nc1ccnn1C1CCN(Cc2cnn(C)c2)CC1`, the result was inactive.

In the case of `C[C@H]1CN([C@@H](C)CO)C(=O)c2cccc(NS(=O)(=O)c3ccc(F)cc3)c2O[C@H]1CN(C)Cc1ccc(Cl)c(Cl)c1`, the call was inactive.

As to `CNC(=O)CN(c1ccc(C(C)C)cc1)S(C)(=O)=O`, the compound was called inactive.

For `CC1CCN(C(=O)C2(NC(=O)Nc3cccc(F)c3)CCCCC2)CC1`, the outcome was inactive.

In the case of `CCOc1ccc(NC(=O)c2cccc(OC(=S)N3CCC(C)CC3)c2)cc1`, the compound was called inactive.

As for `Cc1nc2ccc(C(=O)Nc3ccc4nc[nH]c4c3)cc2[nH]1`, the result was inactive.

With `O=C(N[C@@H](Cc1ccccc1)C(=O)NC1CC1)c1ccc(Cl)cc1`, the compound was called inactive.

In the case of `CN1C(=O)N(C)C2(c3ccccc3)NC(=O)NC12c1ccccc1` (stereo not given), the outcome was inactive.

In the case of `O=C(CC1SCCNC1=O)Nc1cccc(Cl)c1` (stereo not given), the compound was classed as inactive.

On to `COC(=O)CN1C(=O)N/C(=C/c2ccccc2OC)C1=O`, for which the compound was called inactive.

Take `Nc1nnc(-c2ccc(F)cc2)s1`: the call was inactive.

As for `O=C(CSc1nnc(-c2ccncc2)s1)Nc1ccc(Cl)c(C(=O)O)c1`, the outcome was inactive.

Take `CC(C)c1nnc(NC(=O)CCS(=O)(=O)Cc2ccccc2)s1`: the result was inactive.

With `O=C(COc1ccc2c3c(c(=O)oc2c1)CCCC3)NCc1ccncc1`, the outcome was inactive.

`O=C(O)CCC(=O)Nc1sc2c(c1C(=O)Nc1cccc3ccccc13)CCCCC2`: the call was inactive.

Take `Cc1onc(C(=O)NCc2ccc(F)cc2)c1[N+](=O)[O-]`: the result was inactive.

In the case of `O=C(NCc1ccc(Cl)cc1)c1cccc(NC2=NC3CS(=O)(=O)CC3S2)c1` (stereo not given), the outcome was inactive.

For `O=C(COc1ccc2c3c(c(=O)oc2c1)CCCC3)NCC(O)c1ccccc1` (stereo not given), the outcome was inactive.

Regarding `COc1ccc2c3c(c(=O)oc2c1OCC(N)=O)CCCC3`, the compound was classed as inactive.

Turning to `Cc1ccc2c(CC(=O)Nc3ccc(N4CCN(C)CC4)cc3C)coc2c1`, the compound was called inactive.

Consider `CCOCCCNC(=S)NCCNc1nc2ccc(C)cc2cc1C#N`, for which the compound was classed as inactive.

Take `COc1cc(C(=O)NC(c2ccccc2)c2ccccc2)cc(OC)c1C`: the result was inactive.

With `O=C(Cn1c(=O)n(-c2ccc(F)cc2)c(=O)c2sccc21)NC1CCCCC1`, the compound was called inactive.

As for `O=C(NNc1ncnc2c1cnn2-c1ccccc1)c1cccs1`, the result was inactive.

As to `CC(C)S(=O)(=O)C1=NSC2=NC(=O)/C(=C\c3ccc(-c4cccc(C(=O)O)c4)o3)C(=N)N21`, the result was inactive.

Take `CCc1nc2cc3sc(CC)nc3cc2s1`: the compound was called inactive.

On to `O=C(CCNc1n[nH]c(=O)[nH]c1=O)N1CCCCC1`, for which the compound was called inactive.

On to `C(=N\n1cncn1)/c1ccc(N2CCOCC2)cc1`, for which the result was inactive.

For the compound `Cc1cnc(C(=O)OCC(=O)c2ccc(-c3ccccc3)cc2)cn1`, the outcome was inactive.

For the compound `O=C(OCC(=O)N1CCCC1=O)c1cccc(S(=O)(=O)N2CCOCC2)c1`, the call was inactive.

Regarding `CN(C(=O)COC(=O)c1cccc(S(=O)(=O)N2CCOCC2)c1)C1CCS(=O)(=O)C1` (stereo not given), the compound was called inactive.

Consider `Cc1ccc(C(=O)N/C(=C\c2cn(S(=O)(=O)N(C)C)c3ccccc23)C(=O)NCCCN2CCOCC2)cc1`, for which the call was inactive.

`COc1ccc(C)cc1S(=O)(=O)N(CC(=O)NC1CCCC1)c1ccc(F)cc1`: the compound was classed as inactive.

As to `COc1ccc(S(=O)(=O)N2CCN(CC(=O)Nc3c(C)n[nH]c3C)CC2)cc1OC`, the call was inactive.

As to `COc1cc(CNCc2ccccn2)ccc1OCc1c(Cl)cccc1Cl`, the compound was called inactive.

For the compound `Cc1nn(-c2ccccc2)c(Cl)c1/C=N/NC(=O)c1ccccc1NS(=O)(=O)c1cccs1`, the compound was called inactive.

Turning to `CCOC(=O)c1c(NC(=O)C2C3C=CC(C3)C2C(=O)O)sc2c1CCC(C)C2` (stereo not given), the compound was called inactive.

For `COc1ccc(S(=O)(=O)N2CCC(C(=O)N3CCN(C)CC3)CC2)cc1Cl`, the compound was classed as inactive.

For the compound `COc1ccc(OC)c(S(=O)(=O)N2CCC(C(=O)NC3CC3)CC2)c1`, the result was inactive.

As to `COc1cccc(C(=O)N(CN2CCCC2=O)c2cccc(Cl)c2)c1OC`, the result was inactive.

`NS(=O)(=O)c1cc(C(=O)O)c(NCc2ccco2)cc1Cl`: the result was inactive.

Take `COc1ccc(S(=O)(=O)NCCSCc2ccco2)cc1Cl`: the result was inactive.

As to `CS(=O)(=O)c1ccc([C@@H](O)[C@@H](CF)NC(=O)C(Cl)Cl)cc1`, the compound was classed as inactive.

As for `CCC[C@@H]1C[C@@H](C(=O)N[C@H]([C@@H](C)O)[C@H]2O[C@H](SC)[C@H](O)[C@@H](O)C2O)N(C)C1` (stereo not given in full), the call was inactive.

Turning to `O=C(O)CCc1ccc(-c2cccs2)o1`, the compound was classed as inactive.

Consider `c1ccc(CC2=NCCN2)cc1`, for which the call was inactive.

For `Cc1ccc2[nH]c(=O)c(CNS(=O)(=O)c3ccccc3)c(-c3ccccc3)c2c1`, the result was inactive.

As for `Cc1ccccc1Nc1nnc(C)c(=O)[nH]1`, the call was inactive.

Regarding `Cc1cccc(-c2onc3ccc(C4(C)OCCO4)cc23)c1`, the outcome was inactive.

`COc1ccc(/C=N/NC(=O)COc2cc(C)cc(C)c2)cc1COC(C)=O`: the outcome was inactive.

Turning to `Cc1ccc(NC(=O)CSc2nccn2C)cc1F`, the result was inactive.

As to `CCn1c(SCC(=O)NC2CCCCC2)nnc1-c1cccnc1`, the outcome was inactive.

Turning to `Cc1ccc(N2CC(C(=O)Nc3cc(C(F)(F)F)ccc3N3CCCC3)CC2=O)cc1` (stereo not given), the compound was called inactive.

As to `CCOCCCNC(=O)C(c1ccc(C)cc1)N(Cc1cccs1)C(=O)c1ccccc1O` (stereo not given), the call was inactive.

`COc1ccc(OC)c(C(=O)CSc2nnc(-c3cccs3)o2)c1`: the call was inactive.

For the compound `O=C(Nc1ccc(C(=O)O)cc1)/C(=C\C=C\c1ccccc1)NC(=O)c1ccccc1Br`, the compound was called inactive.

As to `Cc1noc(NS(=O)(=O)c2ccc(NC(=O)c3ccoc3C)cc2)c1C`, the outcome was inactive.

With `O=C(O)c1ccn(COc2ccc(Br)cc2)n1`, the call was inactive.

On to `Cc1ccc(NC(=O)c2cc(N3C(=O)C4CC=CCC4C3=O)ccc2N2CCOCC2)cc1Cl` (stereo not given), for which the compound was classed as inactive.

As to `CCOc1ccc(N(CC(=O)NCc2ccc(OC)cc2)S(=O)(=O)c2c(C)[nH]c(=O)[nH]c2=O)cc1`, the call was inactive.

Regarding `CN1CCc2c(sc3nc(SCC(=O)N4CCOCC4)nc(N)c23)C1`, the compound was classed as inactive.

Turning to `Cc1cc(C)c(C#N)c(Oc2ccccc2Br)n1`, the outcome was inactive.

Consider `Cc1nnc(Nc2ccc(Cl)c(C(F)(F)F)c2)[nH]c1=O`, for which the compound was called inactive.

Turning to `CC(/C=N/NC(=O)c1n[nH]c2c1CCC2)=C\c1ccccc1`, the compound was classed as inactive.

`CCCN=C1N(CC)C[C@@H]2[C@@H]3C(=O)N(C)C(=O)[C@@H]3[C@](Cc3ccccc3)(C(=O)OC)N12`: the compound was classed as inactive.

The values are drawn from PubChem BioAssay AID504843 (Broad Institute, 2011).
